Data from PubChem BioAssay (Tox21).
Records with an inconclusive call do not appear. A call without a number means that no potency is given here. A number with no mark means an inactive call. Active and inactive are the calls of the source. Calls come from the whole dose curve; as a rule, active = well fitted curve in the direction sought with a large enough effect in the repeat runs; inconclusive = weak or mixed curves; inactive = no such curve, though single readings can be large; an effect the other way counts as inactive or inconclusive. Where a SMILES comes first, the peptide text is derived from it.

How the values were obtained:
[1] = target: Nuclear receptor subfamily 1 group I member 2 (Homo sapiens) (UniProt O75469); experiment: Human pregnane X receptor (PXR) small molecule agonists, qHTS assay (AID 1346982); note: nearly all actives have a fitted effect of over 35% in size; note: potency is the fitted concentration of half-maximal effect
Nuclear receptor subfamily 1 group I member 2 (Homo sapiens), sequence (O75469 whole entry, looked up): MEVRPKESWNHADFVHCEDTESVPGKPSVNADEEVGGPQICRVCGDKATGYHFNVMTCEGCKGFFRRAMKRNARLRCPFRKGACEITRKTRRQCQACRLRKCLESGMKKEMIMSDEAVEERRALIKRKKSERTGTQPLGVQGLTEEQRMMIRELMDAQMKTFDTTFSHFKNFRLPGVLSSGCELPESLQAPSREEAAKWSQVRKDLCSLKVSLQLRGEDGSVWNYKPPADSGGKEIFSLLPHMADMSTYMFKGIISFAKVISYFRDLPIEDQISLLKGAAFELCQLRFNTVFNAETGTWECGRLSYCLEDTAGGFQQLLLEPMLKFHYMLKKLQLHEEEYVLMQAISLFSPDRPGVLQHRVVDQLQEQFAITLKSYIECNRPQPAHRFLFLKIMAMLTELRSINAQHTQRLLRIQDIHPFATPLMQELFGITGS
In short: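 Luciferase signal from ONE-Glo (30 min, room temperature) measured activation of hPXR-driven CYP3A4 reporter expression in PXR-Luc HepG2 cells treated with compounds for 24 hr at 37 C.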

[2] = target: Cytochrome P450 2D6 (Homo sapiens) (UniProt P10635); experiment: Cytochrome P450 Family 2 Subfamily D Member 6 (CYP2D6) small molecule antagonists: luciferase reporter qHTS assay (AID 1671196); note: nearly all actives have a fitted effect of over 50% in size; note: potency is the fitted concentration of half-maximal effect; for activity change, negative = inhibition: series mostly up to about 120 µM
Cytochrome P450 2D6 (Homo sapiens), sequence (P10635 whole entry, looked up): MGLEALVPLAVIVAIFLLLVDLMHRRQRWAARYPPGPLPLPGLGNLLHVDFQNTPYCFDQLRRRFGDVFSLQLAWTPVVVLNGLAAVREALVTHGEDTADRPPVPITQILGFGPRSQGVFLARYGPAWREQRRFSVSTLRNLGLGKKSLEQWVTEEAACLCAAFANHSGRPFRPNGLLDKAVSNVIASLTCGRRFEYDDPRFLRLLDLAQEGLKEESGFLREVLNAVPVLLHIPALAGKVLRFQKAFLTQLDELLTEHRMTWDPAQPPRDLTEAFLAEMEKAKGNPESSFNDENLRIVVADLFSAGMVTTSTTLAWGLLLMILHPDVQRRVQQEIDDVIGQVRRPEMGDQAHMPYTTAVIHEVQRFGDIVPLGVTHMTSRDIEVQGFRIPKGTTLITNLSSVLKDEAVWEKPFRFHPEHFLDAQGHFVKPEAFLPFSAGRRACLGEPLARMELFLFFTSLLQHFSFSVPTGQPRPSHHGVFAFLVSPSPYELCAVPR
In short: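 Read-out is luminescence from luciferin formed by CYP2D6 turnover of a proluciferin substrate, recorded as relative luminescence units. Reactions ran 1 h at room temperature after NADPH regeneration solution was added.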

[3] = target: Cytochrome P450 2C9 (Homo sapiens) (UniProt P11712); experiment: Cytochrome P450 Family 2 Subfamily C Member 9 (CYP2C9) small molecule antagonists: luciferase reporter qHTS assay (AID 1671198); note: nearly all actives have a fitted effect of over 50% in size; note: potency is the fitted concentration of half-maximal effect; for activity change, negative = inhibition: series mostly up to about 120 µM
Cytochrome P450 2C9 (Homo sapiens), sequence (P11712 whole entry, looked up): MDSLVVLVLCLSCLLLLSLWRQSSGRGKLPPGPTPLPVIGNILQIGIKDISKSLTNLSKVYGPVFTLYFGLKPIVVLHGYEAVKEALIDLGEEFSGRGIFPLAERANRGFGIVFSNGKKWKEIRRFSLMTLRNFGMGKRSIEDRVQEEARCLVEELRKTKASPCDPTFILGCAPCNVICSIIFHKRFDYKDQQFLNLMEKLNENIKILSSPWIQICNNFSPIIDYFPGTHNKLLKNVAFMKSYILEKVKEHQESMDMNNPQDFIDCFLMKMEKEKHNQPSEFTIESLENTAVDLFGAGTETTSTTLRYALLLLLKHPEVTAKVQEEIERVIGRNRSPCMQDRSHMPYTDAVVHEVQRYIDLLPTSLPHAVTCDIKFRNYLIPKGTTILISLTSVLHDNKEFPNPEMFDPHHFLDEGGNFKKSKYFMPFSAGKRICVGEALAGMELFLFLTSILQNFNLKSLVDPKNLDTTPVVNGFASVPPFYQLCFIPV
In short: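 Enzyme-substrate mix preincubated with compound 10 min at room temperature; reaction started with NADPH regeneration solution, 1 h 37C. Luminescent luciferin product read after 20 min detection reagent.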

[4] = target: Cytochrome P450 1A2 (Homo sapiens) (UniProt P05177); experiment: Cytochrome P450 Family 1 Subfamily A Member 2 (CYP1A2) small molecule antagonists: luciferase reporter qHTS assay (AID 1671199); note: nearly all actives have a fitted effect of over 50% in size; note: potency is the fitted concentration of half-maximal effect; for activity change, negative = inhibition: series mostly up to about 120 µM
Cytochrome P450 1A2 (Homo sapiens), sequence (P05177 whole entry, looked up): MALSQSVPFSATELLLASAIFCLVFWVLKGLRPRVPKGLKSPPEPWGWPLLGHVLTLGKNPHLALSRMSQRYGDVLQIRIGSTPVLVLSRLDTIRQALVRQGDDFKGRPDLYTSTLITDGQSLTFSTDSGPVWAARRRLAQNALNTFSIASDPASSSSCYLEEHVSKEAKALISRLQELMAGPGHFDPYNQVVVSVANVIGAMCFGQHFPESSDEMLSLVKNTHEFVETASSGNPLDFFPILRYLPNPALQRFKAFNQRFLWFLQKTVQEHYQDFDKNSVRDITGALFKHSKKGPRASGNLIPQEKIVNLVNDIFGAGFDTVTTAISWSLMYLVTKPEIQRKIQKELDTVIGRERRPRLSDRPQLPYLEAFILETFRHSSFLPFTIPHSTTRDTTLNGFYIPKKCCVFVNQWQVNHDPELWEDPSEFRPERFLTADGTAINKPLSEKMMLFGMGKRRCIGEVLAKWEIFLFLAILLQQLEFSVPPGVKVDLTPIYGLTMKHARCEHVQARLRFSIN
In short: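 P450-Glo CYP1A2, 1536-well qHTS: enzyme/proluciferin substrate + cpd (DMSO), 10 min RT; NADPH regen, 1 h RT; detection reagent, 20 min; luminescence, RLU.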

[5] = target: Voltage-gated inwardly rectifying potassium channel KCNH2 (Homo sapiens) (UniProt Q12809); experiment: Human Ether-a-go-go-Related Gene (hERG) channel small molecule antagonists: fluorescence cell-based qHTS assay (AID 1671200);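 note: hERG-expressing U2OS cells given a thallium stimulus after FluxOR II dye loading; series mostly up to about 77 µM; nearly all actives have a fitted effect of over 50% in size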
Voltage-gated inwardly rectifying potassium channel KCNH2 (Homo sapiens), sequence (Q12809 whole entry, looked up): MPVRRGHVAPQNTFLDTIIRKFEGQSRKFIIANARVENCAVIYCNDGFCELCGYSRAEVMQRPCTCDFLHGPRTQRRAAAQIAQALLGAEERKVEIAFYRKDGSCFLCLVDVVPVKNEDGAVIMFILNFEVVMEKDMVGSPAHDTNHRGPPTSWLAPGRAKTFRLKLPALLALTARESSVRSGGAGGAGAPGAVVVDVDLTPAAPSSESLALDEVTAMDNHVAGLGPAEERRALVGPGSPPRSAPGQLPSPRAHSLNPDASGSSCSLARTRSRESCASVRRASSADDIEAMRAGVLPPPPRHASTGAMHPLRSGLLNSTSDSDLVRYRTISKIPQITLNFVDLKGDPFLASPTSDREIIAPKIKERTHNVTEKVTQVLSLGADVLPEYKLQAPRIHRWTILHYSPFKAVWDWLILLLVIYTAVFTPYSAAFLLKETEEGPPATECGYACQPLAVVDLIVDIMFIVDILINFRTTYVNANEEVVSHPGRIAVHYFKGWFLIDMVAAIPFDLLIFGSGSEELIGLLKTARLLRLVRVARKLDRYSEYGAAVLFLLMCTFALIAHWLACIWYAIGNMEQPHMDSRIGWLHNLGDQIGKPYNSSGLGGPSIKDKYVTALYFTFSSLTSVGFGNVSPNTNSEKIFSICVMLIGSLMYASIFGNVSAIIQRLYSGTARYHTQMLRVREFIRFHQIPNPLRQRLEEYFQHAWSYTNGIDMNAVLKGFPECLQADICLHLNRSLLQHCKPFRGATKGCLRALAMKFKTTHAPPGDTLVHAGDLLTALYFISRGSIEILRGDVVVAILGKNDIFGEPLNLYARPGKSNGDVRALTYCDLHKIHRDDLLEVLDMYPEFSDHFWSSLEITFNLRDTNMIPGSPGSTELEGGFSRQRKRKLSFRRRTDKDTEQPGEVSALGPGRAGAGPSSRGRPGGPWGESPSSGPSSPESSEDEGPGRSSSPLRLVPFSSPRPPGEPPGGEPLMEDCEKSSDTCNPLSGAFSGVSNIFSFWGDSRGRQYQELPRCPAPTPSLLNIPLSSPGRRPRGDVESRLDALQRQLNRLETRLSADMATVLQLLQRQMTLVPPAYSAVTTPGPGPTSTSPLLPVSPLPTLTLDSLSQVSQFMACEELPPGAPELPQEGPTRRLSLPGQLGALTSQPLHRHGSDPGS
In short: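 First, 1000 cells per well are seeded and cultured overnight at 37 C. Next, FluxOR II dye is loaded for 1 h at room temperature, protected from light. After 10 more minutes, stimulus is added and fluorescence is read.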

[6] = target: Cytochrome P450 3A4 (Homo sapiens) (UniProt P08684); experiment: Cytochrome P450 Family 3 Subfamily A Member 4 (CYP3A4) small molecule antagonists: luciferase reporter qHTS assay (AID 1671201); note: nearly all actives have a fitted effect of over 50% in size; note: potency is the fitted concentration of half-maximal effect; for activity change, negative = inhibition: series mostly up to about 120 µM
Cytochrome P450 3A4 (Homo sapiens), sequence (P08684 whole entry, looked up): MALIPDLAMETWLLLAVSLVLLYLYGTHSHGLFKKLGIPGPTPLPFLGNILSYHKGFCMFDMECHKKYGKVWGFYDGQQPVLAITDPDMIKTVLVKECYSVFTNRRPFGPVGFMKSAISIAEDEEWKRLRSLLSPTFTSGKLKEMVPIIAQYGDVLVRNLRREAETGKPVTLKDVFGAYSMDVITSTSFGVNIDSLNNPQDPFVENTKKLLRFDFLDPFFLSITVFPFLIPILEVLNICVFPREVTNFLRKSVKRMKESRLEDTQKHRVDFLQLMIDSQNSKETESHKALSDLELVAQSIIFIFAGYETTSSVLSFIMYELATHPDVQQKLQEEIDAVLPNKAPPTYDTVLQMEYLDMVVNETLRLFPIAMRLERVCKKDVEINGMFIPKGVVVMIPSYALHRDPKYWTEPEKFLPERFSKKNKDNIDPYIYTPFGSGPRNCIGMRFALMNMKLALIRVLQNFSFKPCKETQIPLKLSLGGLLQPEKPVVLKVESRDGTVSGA
In short: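 Enzyme and proluciferin substrate are mixed with test chemicals for 10 min, then NADPH regeneration system drives turnover for 1 h at room temperature. A detection reagent halts the reaction; luminescence after 20 min gives relative activity.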

[7] = target: Cytochrome P450 2C19 (Homo sapiens) (UniProt P33261); experiment: Cytochrome P450 Family 2 Subfamily C Member 19 (CYP2C19) small molecule antagonists: luciferase reporter qHTS assay (AID 1671197); note: series mostly up to about 120 µM; nearly all actives have a fitted effect of over 65% in size
Cytochrome P450 2C19 (Homo sapiens), sequence (P33261 whole entry, looked up): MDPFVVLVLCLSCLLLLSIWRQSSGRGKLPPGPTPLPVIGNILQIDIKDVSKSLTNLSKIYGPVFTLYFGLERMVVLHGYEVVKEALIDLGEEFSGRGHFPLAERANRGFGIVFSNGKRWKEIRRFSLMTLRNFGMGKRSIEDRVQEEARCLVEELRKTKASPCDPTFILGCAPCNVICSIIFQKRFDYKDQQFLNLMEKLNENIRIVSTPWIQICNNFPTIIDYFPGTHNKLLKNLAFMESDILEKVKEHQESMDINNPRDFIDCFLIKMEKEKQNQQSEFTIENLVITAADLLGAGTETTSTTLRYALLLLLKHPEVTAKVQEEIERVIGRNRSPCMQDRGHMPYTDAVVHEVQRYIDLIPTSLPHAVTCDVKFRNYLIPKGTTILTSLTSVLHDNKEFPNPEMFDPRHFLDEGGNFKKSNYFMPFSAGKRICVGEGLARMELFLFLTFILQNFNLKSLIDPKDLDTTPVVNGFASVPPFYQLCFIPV
In short: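 Relative luminescence units recorded 20 min after the detection reagent stopped a 1 h, 37C CYP2C19 reaction on proluciferin substrate, which was started by NADPH regeneration following 10 min room-temperature compound preincubation; ketoconazole positive control.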

[8] = target: Nuclear receptor subfamily 1 group I member 2 (Homo sapiens) (UniProt O75469); experiment: Human pregnane X receptor (PXR) activation by small molecules, qHTS assay (AID 1346985); note: nearly all actives have a fitted effect of over 40% in size
In short: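 DPX-2 cells (HepG2 co-transfected with a PXR response element and a CYP3A4-promoter luciferase construct) were seeded at 2,000 per well, rested 5 hr at 37C, then exposed to DMSO-dissolved compounds for 24 hr. Activation was read as luciferase luminescence.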

C=CCOC(=O)CCCCCC
Potency [1]: inactive | Potency [2]: inactive | Potency [3]: inactive | Potency [4]: inactive | Potency [5]: inactive | Potency [6]: inactive

CC(C)COC(=O)c1ccccc1
Potency [1]: inactive | Potency [2]: inactive | Potency [3]: inactive | Potency [5]: inactive | Potency [6]: inactive

C=C(C)[C@@H]1CC=C(C)CC1
Potency [1]: inactive | Potency [2]: inactive | Potency [3]: inactive | Potency [5]: inactive | Potency [6]: inactive

Cc1c(C(=O)c2c[nH]n(C)c2=O)ccc(S(C)(=O)=O)c1C1=NOCC1
Potency [1]: inactive | Potency [2]: inactive | Potency [4]: 14.5 µM (active) | Potency [5]: inactive | Potency [6]: inactive

c1ccc(B(c2ccccc2)c2ccccc2)cc1
Potency [1]: 30.6 µM (active) | Potency [2]: 31.7 µM (active) | Potency [4]: 22.4 µM (active) | Potency [5]: inactive | Potency [6]: 35.5 µM (active)

Cc1ccccc1C(N)=O
Potency [1]: inactive | Potency [2]: 56.3 µM (active) | Potency [5]: inactive | Potency [6]: inactive

CC1CC(=O)CC(C)(C)C1 (stereo unspecified)
Potency [1]: inactive | Potency [2]: inactive | Potency [3]: inactive | Potency [5]: inactive | Potency [6]: inactive

OC[C@@H](O)C(O)[C@@H](O)CO (stereo partly specified)
Potency [1]: inactive | Potency [2]: inactive | Potency [4]: inactive | Potency [5]: inactive | Potency [6]: inactive

O=Cc1cc2ccccc2o1
Potency [1]: inactive | Potency [2]: inactive | Potency [3]: inactive | Potency [4]: 31.7 µM (active) | Potency [5]: inactive | Potency [6]: inactive

CC1=C(O)C(=O)C(C)O1 (stereo unspecified)
Potency [1]: inactive | Potency [2]: inactive | Potency [4]: 28.9 µM (active) | Potency [5]: inactive | Potency [6]: inactive

CC(C)CCOC(=O)c1ccccc1
Potency [1]: inactive | Potency [2]: inactive | Potency [5]: inactive | Potency [6]: inactive

CC(=O)CCC1=C(C)CCCC1(C)C
Potency [1]: inactive | Potency [2]: inactive | Potency [3]: 31.7 µM (active) | Potency [4]: 39.9 µM (active) | Potency [5]: inactive | Potency [6]: 10 µM (active)

CC(=O)OCC(=O)Nc1cc(C#N)cc(NC(=O)COC(C)=O)c1Cl
Potency [1]: inactive | Potency [2]: inactive | Potency [4]: inactive | Potency [5]: inactive | Potency [6]: inactive

Cc1cccc(Cl)c1
Potency [1]: inactive | Potency [2]: inactive | Potency [4]: inactive | Potency [5]: inactive | Potency [6]: inactive

CCC(C)C(C)=O (stereo unspecified)
Potency [1]: inactive | Potency [2]: 34.8 µM (active) | Potency [3]: inactive | Potency [6]: inactive

Cc1ccnc(N)c1
Potency [1]: inactive | Potency [2]: inactive | Potency [4]: inactive | Potency [5]: inactive | Potency [6]: inactive

Cc1c(Cl)cccc1Cl
Potency [1]: inactive | Potency [2]: inactive | Potency [3]: inactive | Potency [5]: inactive | Potency [6]: inactive

COC(C)(OC)OC
Potency [1]: inactive | Potency [2]: inactive | Potency [3]: inactive | Potency [6]: inactive

CCCCCc1cccc(=O)o1
Potency [1]: inactive | Potency [2]: inactive | Potency [4]: 35.6 µM (active) | Potency [6]: inactive

CC(=O)O[C@H]1C[C@@H]2CC[C@@]1(C)C2(C)C
Potency [1]: inactive | Potency [2]: inactive | Potency [5]: inactive | Potency [6]: inactive

Cn1c(=O)c2c(ncn2CCO)n(C)c1=O
Potency [1]: inactive | Potency [2]: inactive | Potency [3]: inactive | Potency [5]: inactive | Potency [6]: inactive

CC(S)C(C)S (stereo unspecified)
Potency [1]: inactive | Potency [2]: inactive | Potency [3]: inactive | Potency [6]: inactive

CN(C)CCN(C)CCO
Potency [1]: inactive | Potency [7]: inactive | Potency [3]: inactive | Potency [4]: inactive | Potency [5]: inactive | Potency [6]: inactive

NCC1(Cc2noc(=O)[nH]2)CCCCC1
Potency [1]: inactive | Potency [2]: inactive | Potency [5]: inactive | Potency [6]: inactive

O=C1OCCO1
Potency [1]: inactive | Potency [2]: inactive | Potency [4]: 42.2 µM (active) | Potency [5]: inactive | Potency [6]: inactive

CC1c2ccccc2CN1NC(=O)c1ccc(Cl)c(S(N)(=O)=O)c1 (stereo unspecified)
Potency [1]: inactive | Potency [2]: inactive | Potency [4]: inactive | Potency [6]: inactive

O=C(CCCCC(=O)Nc1c(I)cc(I)c(C(=O)O)c1I)Nc1c(I)cc(I)c(C(=O)O)c1I
Potency [1]: inactive | Potency [2]: inactive | Potency [3]: inactive | Potency [4]: inactive | Potency [6]: inactive

COC(=O)c1ccccc1C(=O)O
Potency [1]: inactive | Potency [2]: inactive | Potency [4]: inactive | Potency [5]: inactive | Potency [6]: inactive

O=C1c2ccccc2C(=O)c2cc(Cl)ccc21
activation [1]: 8.25% [at 8.39 µM] | activity change, negative = inhibition [2]: -1.33% [at 10.5 µM] | Potency [4]: 0.138 µM (active) | activity change, negative = inhibition [5]: -0.029% [at 6.97 µM] | activity change, negative = inhibition [6]: 5.17% [at 10.5 µM]

CC(=O)CC(=O)Nc1ccc(C)cc1C
Potency [1]: inactive | Potency [2]: inactive | Potency [4]: 15.9 µM (active)

C[C@H]1[C@@H](c2ccccc2)NC(=O)N1C
Potency [1]: inactive | Potency [2]: inactive | Potency [3]: inactive | Potency [5]: inactive | Potency [6]: inactive

CC(=O)N[C@@H](CO)C(=O)N[C@@H](CC(=O)O)C(=O)N[C@@H](CCCCN)C(=O)N1CCC[C@H]1C(=O)O (Ac-SDKP-OH)
Potency [1]: inactive | Potency [2]: inactive | Potency [4]: inactive | Potency [5]: inactive | Potency [6]: inactive

COP(=O)(O)OP(=O)(O)OC
Potency [1]: inactive | Potency [7]: inactive | Potency [3]: inactive | Potency [4]: inactive | Potency [5]: inactive | Potency [6]: inactive

CCOC(=O)CC1(C)OCC(C)O1 (stereo unspecified)
Potency [1]: inactive | Potency [2]: inactive | Potency [3]: inactive | Potency [4]: inactive | Potency [5]: inactive | Potency [6]: inactive

CC(=O)O[C@@H]1CC2CCC1(C)C2(C)C (stereo partly specified)
Potency [8]: inactive
